The values below come from PubChem BioAssay (NCATS).

The nature of test [1]: Quantitative High-Throughput drug screen in 47 multiple myeloma cell lines against the NCATS MIPE library collection: OCIMY7_PLB cell viability assay (AID 1918987). Further: nearly all actives have a fitted effect of over 65% in size. Further: potency means the concentration at half of the fitted maximal effect. In outline: (§1)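 MIPE 4.0 approved/investigational drugs; 500 cells/well; 48 h 37 °C humidified 5% CO2; CTG luminescence readout; DMSO = 100%, media = 0% viability.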
The nature of test [2]: Quantitative High-Throughput drug screen in 47 multiple myeloma cell lines against the NCATS MIPE library collection: OCIMY5_PLB cell viability assay (AID 1918988). Further: potency means the concentration at half of the fitted maximal effect; nearly all actives have a fitted effect of over 65% in size. In outline: as §1
Test [3] can be described thus: Quantitative High-Throughput drug screen in 47 multiple myeloma cell lines against the NCATS MIPE library collection: OPM1_PLB cell viability assay (AID 1918989). Further: nearly all actives have a fitted effect of over 40% in size. Further: potency means the concentration at half of the fitted maximal effect. Summed up: as §1
Test [4] can be described thus: Quantitative High-Throughput drug screen in 47 multiple myeloma cell lines against the NCATS MIPE library collection: SKMM1_PLB cell viability assay (AID 1919863). Further: nearly all actives have a fitted effect of over 35% in size. Further: potency means the concentration at half of the fitted maximal effect. To be noted: SKMM1 myeloma viability, CellTiter-Glo ATP, 48 h; viability: stronger effect = lower value. In outline: as §1
Background: ATP-based viability assays read luminescence as a measure of living cells.

A short description of test [5]: Quantitative High-Throughput drug screen in 47 multiple myeloma cell lines against the NCATS MIPE library collection: U266_ATCC cell viability assay (AID 1919864). Further: nearly all actives have a fitted effect of over 35% in size. Further: potency means the concentration at half of the fitted maximal effect.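 On viability (% of DMSO control): 0% = media-only wells without cells and 100% = DMSO-only wells.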 Summed up:
as §1

Test [6] can be described thus: Quantitative High-Throughput drug screen in 47 multiple myeloma cell lines against the NCATS MIPE library collection: XG1_PLB cell viability assay (AID 1919866). Further: nearly all actives have a fitted effect of over 35% in size. Further: potency means the concentration at half of the fitted maximal effect. In outline: as §1
Test [7] in a line: Quantitative High-Throughput drug screen in 47 multiple myeloma cell lines against the NCATS MIPE library collection: VP6_DJ cell viability assay (AID 1919867). Further: nearly all actives have a fitted effect of over 40% in size. Further: potency means the concentration at half of the fitted maximal effect. Summed up: as §1
Test [8] is described as follows: Quantitative High-Throughput drug screen in 47 multiple myeloma cell lines against the NCATS MIPE library collection: UTMC2_PLB cell viability assay (AID 1919868). Further: nearly all actives have a fitted effect of over 55% in size. Further: potency means the concentration at half of the fitted maximal effect.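 On viability (% of DMSO control): 100% = DMSO-only wells and 0% = media-only wells without cells.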 To be noted: CellTiter-Glo ATP luminescence, 48 h; viability (% of DMSO control): at 45.8 µM (top of the series) unless noted. In outline: as §1
Test [9] is described as follows: Quantitative High-Throughput drug screen in 47 multiple myeloma cell lines against the NCATS MIPE library collection: PE2_PLB cell viability assay (AID 1919869). Further: nearly all actives have a fitted effect of over 35% in size. Further: potency means the concentration at half of the fitted maximal effect. In outline: as §1
Test [10] is described as follows: Quantitative High-Throughput drug screen in 47 multiple myeloma cell lines against the NCATS MIPE library collection: PCM6_Riken cell viability assay (AID 1919870). Further: nearly all actives have a fitted effect of over 30% in size. Further: potency means the concentration at half of the fitted maximal effect. In outline: as §1
A short description of test [11]: Quantitative High-Throughput drug screen in 47 multiple myeloma cell lines against the NCATS MIPE library collection: RPMI8226_ATCC cell viability assay (AID 1919871). Further: potency means the concentration at half of the fitted maximal effect; nearly all actives have a fitted effect of over 30% in size. Summed up: as §1
A short description of test [12]: Quantitative High-Throughput drug screen in 47 multiple myeloma cell lines against the NCATS MIPE library collection: OPM2_DSMZ cell viability assay (AID 1919872). Further: nearly all actives have a fitted effect of over 30% in size. Further: potency means the concentration at half of the fitted maximal effect. Summed up:
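Primary qHTS used for cherry-picking: cells at 500/well, library compounds for 48 h (37C, 5% CO2), luminescent ATP assay.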

The nature of test [13]: Quantitative High-Throughput drug screen in 47 multiple myeloma cell lines against the NCATS MIPE library collection: KMS11_JCRBsus cell viability assay (AID 1919873). Further: nearly all actives have a fitted effect of over 50% in size. Further: potency means the concentration at half of the fitted maximal effect. In outline:
as §1

Test [14] in a line: Quantitative High-Throughput drug screen in 47 multiple myeloma cell lines against the NCATS MIPE library collection: KMS28BM_JCRB cell viability assay (AID 1919874). Further: nearly all actives have a fitted effect of over 35% in size. Further: potency means the concentration at half of the fitted maximal effect. In outline: as §1
The nature of test [15]: qHTS drug screen for cell cycle checkpoint inhibitors in PARPi-resistant BRCA-mutant ovarian cancer cell lines. (AID 1963452; calls by dose curve). The note with it: PEO1/OlaR viability, CellTiter-Glo luminescence, 96 h, stronger effect = lower value. In outline:
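PEO1, PEO4 and PEO1/OlaR ovarian cancer cells, 600 per well, exposed 96 h at 37C to a dilution series. Viability read by CellTiter-Glo luminescence, normalized to DMSO and empty wells; activity summarized as Z-AUC.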
A general note: qHTS replaces the single test concentration by a dilution series.

Test [16] is described as follows: Quantitative High-Throughput drug screen in 47 multiple myeloma cell lines against the NCATS MIPE library collection: XG6_PLB cell viability assay (AID 1919865). Further: nearly all actives have a fitted effect of over 40% in size. Further: potency means the concentration at half of the fitted maximal effect. Summed up: as §1
Test [17] is described as follows: qHTS for identification of novel therapeutic agents for treatment of microphthalmiaassociated transcription factor (MiT) renal cell carcinoma (RCC) (AID 1963991). To be noted: CellTiter-Glo, 48 h, stronger effect = lower value. Summed up: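 Curves over 11 concentrations were fitted to CellTiter-Glo luminescence, scaled between empty wells (0%) and DMSO (100%) viability. Cells were UOK109, UOK124 and UOK145 TFE3-fusion RCC lines at 500/well, exposed 48 hours at 37 C.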

Test [18] can be described thus: qHTS profiling for inhibitors of Plasmodium falciparum proliferation (AID 504749).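 Further: 0% = DMSO vehicle and full inhibition = artemisinin control; nearly all actives have a fitted effect of over 60% in size.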 To be noted: P. falciparum in erythrocytes, SYBR Green DNA, 72 h; at 12.8 µM (top of the series); parasite line A. Summed up:
(§2)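 Parasite proliferation within erythrocytes, 72 h exposure. Endpoint: SYBR Green I fluorescence after overnight lysis at room temperature. Controls: 0.29 uM artemisinin, DMSO.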

Test [19] has as its system 3D7. Described as above. The note with it: P. falciparum in erythrocytes, SYBR Green DNA, 72 h; series mostly up to 28.7 µM. In outline: as §2
[20] abbreviates: measured here: PEO1 parental Z-AUC.
Where [21] appears, read: TFE3-RCC UOK109 viability, measured here: UOK109 Z-AUC.
[22] abbreviates: TFE3-RCC viability, measured here: UOK124 Z-AUC.
The mark [23] stands for this setting: TFE3-RCC viability, measured here: UOK145 Z-AUC.

Results filed as inconclusive are left out. Calls of active or inactive are those of the source. Unless noted, the call rests on the fitted dose curve; in most records, active means well fitted curve in the direction sought with a large enough effect; inconclusive means small, poorly fitted or top-dose-only effect, or another doubt; inactive means no such curve, though single readings can be large; an effect the other way counts as inactive or inconclusive.

As to `Cc1cc(Nc2ncnc3ccc(-c4ccc(CNCCS(C)(=O)=O)o4)cc23)ccc1Oc1ccn2ncnc2c1`, the Potency in [1] was 9.35 µM (active); in [2] it was 16.6 µM (active); in test [3], 5.9 µM (active); in [4], 26.4 µM (active); in [5] it was 18.7 µM (active); in [6] it was 6.62 µM (active). The Potency in test [7] was 1.48 µM (active); in test [8], 6.62 µM (active); in test [9], 3.32 µM (active); in [10], 16.6 µM (active); in [11] it was 26.4 µM (active); in test [12], 20.9 µM (active). In addition, the results for the Potency in [13] and in test [14] were 5.9 µM (active) and 16.6 µM (active), respectively. Also, the Z-AUC in [15] is 0.841 (inactive); in test [15] (setting [20]), 0.912; in test [15] (measured here: PEO4 Z-AUC) it was 0.782.

In the case of `Cc1cn(-c2cc(NC(=O)c3ccc(C)c(Nc4nccc(-c5cccnc5)n4)c3)cc(C(F)(F)F)c2)cn1`, the Potency result in [1], in [3], in test [5], in [7], in test [10] and in test [14] was “inactive” in each case. Besides, the values for the Potency in test [2], in test [12] and in [13] were 13.2 µM (active), 14.8 µM (active) and 5.26 µM (active), respectively. Also, the Z-AUC in test [15] was 0.642 (inactive); in test [15] (setting [20]), 0.692; in test [15] (measured here: PEO4 Z-AUC) it was 0.0156.

For the compound `Cc1cn2c(-c3cn[nH]c3)cnc2c(Nc2ccc(C(=O)N3CCNCC3)cc2F)n1`, the Potency in [1] was 10.5 µM (active); in [2], 20.9 µM (active); in [3], 18.7 µM (active); in [5] it was 13.2 µM (active); in test [16] it was 2.96 µM (active); in [6], 3.72 µM (active). Besides, the Potency was 8.33 µM (active) in test [7]; 20.9 µM (active) in [9]; 18.7 µM (active) in test [10]; 23.5 µM (active) in test [12]; 8.33 µM (active) in [13]; 8.33 µM (active) in test [14].

As to `CCc1cc2c(cc1N1CCC(N3CCOCC3)CC1)C(C)(C)c1[nH]c3cc(C#N)ccc3c1C2=O`, the Potency in test [1] was 1.48 µM (active). The Z-AUC in test [15] is 0.0393 (inactive); in test [15] (setting [20]), -0.229; in test [15] (measured here: PEO4 Z-AUC), -0.554.

As for `CCCn1c(=O)c2[nH]c(-c3cnn(Cc4cccc(C(F)(F)F)c4)c3)nc2n(CC)c1=O`, the Potency in test [2] was 23.5 µM (active); in [11], 7.43 µM (active). For the same compound, the Potency result in test [3], in test [5], in [6], in [8], in test [9] and in test [10] was “inactive” throughout. Further, the Potency result in test [13] and in [14] was “inactive” each time. For the same compound, the Z-AUC is 1.35 (inactive) in test [15], 1.45 in test [15] (setting [20]) and 1.33 in test [15] (measured here: PEO4 Z-AUC). Besides, the z-score in test [17] (setting [21]) worked out at 0.85; in [17] (setting [22]), 0.351; in test [17] (setting [23]), 0.744.

Consider `Nc1ccc(S(=O)(=O)Nc2ncccn2)cc1`, for which the Potency entry in test [3], in test [5], in test [16], in [6], in test [7] and in test [8] was “inactive” in each case. Besides, the Potency result in test [9], in test [10], in test [12], in test [13], in test [14] and in test [19] was “inactive” throughout. Also, the viability in test [4] is 155% (inactive). In addition, the z-score in test [17] (setting [21]) was -0.287; in test [17] (setting [22]) it was 0.624; in [17] (setting [23]), -0.336. Also, the activity, negative = inhibition in test [18] was 8.9% (inactive).

By viability is commonly meant a read-out of living cells in per cent, often relative to untreated cells.
